Results taken from ChEMBL document CHEMBL4808148, “HDAC6 screening dataset using tau-based substrate in an enzymatic assay yields selective inhibitors and activators” (2021).
The whole screen tested about 5,600 compounds, of which about 390 (7%) showed an effect of 50% or more. What follows is part of a selection rich in strong results, with near analogues and random picks from the rest. Non-standard residues stand in square brackets, D forms with d. Residues, ends and D or L forms follow the SMILES beside them. αMeP = C[C@@]1(C(=O)O)CCCN1

Key:
[1] = molecular target: T1, Protein deacetylase HDAC6 (Homo sapiens) (UniProt Q9UBN7); conditions: at 10 µM
T1 sequence (whole entry): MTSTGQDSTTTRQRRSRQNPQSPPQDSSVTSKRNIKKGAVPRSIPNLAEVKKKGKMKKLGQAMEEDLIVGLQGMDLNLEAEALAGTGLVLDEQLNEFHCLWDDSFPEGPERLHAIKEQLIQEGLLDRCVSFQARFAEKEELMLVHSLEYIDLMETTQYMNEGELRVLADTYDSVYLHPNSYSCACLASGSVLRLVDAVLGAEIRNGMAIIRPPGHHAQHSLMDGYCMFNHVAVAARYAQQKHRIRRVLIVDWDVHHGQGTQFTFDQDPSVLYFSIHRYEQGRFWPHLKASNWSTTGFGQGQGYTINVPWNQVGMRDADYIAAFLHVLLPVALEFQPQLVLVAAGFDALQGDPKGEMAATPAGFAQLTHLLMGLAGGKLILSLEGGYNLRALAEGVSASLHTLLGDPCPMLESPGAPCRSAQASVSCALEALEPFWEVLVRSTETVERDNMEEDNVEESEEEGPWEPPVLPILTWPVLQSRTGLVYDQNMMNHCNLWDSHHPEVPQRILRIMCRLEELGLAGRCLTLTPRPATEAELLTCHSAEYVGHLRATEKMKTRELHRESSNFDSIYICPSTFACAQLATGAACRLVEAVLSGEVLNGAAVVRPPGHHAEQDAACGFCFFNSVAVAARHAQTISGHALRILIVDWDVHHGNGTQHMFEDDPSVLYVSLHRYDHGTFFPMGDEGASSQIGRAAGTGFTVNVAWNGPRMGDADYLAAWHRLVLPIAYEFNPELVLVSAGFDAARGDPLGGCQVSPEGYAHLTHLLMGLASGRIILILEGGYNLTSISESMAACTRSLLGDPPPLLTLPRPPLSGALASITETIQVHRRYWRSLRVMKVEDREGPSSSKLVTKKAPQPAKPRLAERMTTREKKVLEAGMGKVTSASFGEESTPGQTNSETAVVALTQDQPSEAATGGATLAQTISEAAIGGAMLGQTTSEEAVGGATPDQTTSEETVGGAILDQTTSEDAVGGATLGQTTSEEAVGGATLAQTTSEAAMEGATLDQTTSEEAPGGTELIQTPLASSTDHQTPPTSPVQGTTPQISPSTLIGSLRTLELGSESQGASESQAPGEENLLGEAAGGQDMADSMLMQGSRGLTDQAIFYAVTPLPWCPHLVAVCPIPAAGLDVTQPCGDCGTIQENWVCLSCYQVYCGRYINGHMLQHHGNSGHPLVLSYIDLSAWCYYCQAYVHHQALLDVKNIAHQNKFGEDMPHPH

[2] = molecular target: Protein deacetylase HDAC6 (Homo sapiens) (UniProt Q9UBN7); conditions: at 10 µM; remark: listed apart in the source

| Compound | inhibition [1] | inhibition [2] |
| --- | --- | --- |
| CN1CCC(COc2cnc(-c3cccc(Cn4nc(-c5cccc(C#N)c5)ccc4=O)c3)nc2)CC1 | 17.5% |  |
| N=C(N)SCCc1ccc(OCc2ccc([N+](=O)[O-])cc2)cc1 | 9.62% |  |
| O=C(O)c1cc(O)c2c3nc4ccccc4oc-3cc(=O)c2n1 | 5.48% |  |
| COc1ccc2cc([C@H](C)C(=O)O)ccc2c1 | -2.33% |  |
| CCN(CC)CCCC(C)Nc1nc(C)cc(Nc2ccc3nc(C)cc(N)c3c2)n1 (centres undefined) | -7.44% |  |
| CC(C)c1ccc(CC(=O)N2CCC[C@@H](c3cccc(OC(C)(C)C(=O)O)c3)C2)cc1 | 24.2% |  |
| CONC(=N)c1ccc(-c2ccc(-c3ccc(C(=N)NOC)cc3)o2)cc1 | 28.6% |  |
| COc1ccncc1C(=O)NC(=O)Nc1ccc(-c2ccccc2)c(C(F)(F)F)c1 | 9.55% |  |
| CN1C(CSCC(F)(F)F)Nc2cc(Cl)c(S(N)(=O)=O)cc2S1(=O)=O (centres undefined) | 11.5% |  |
| Cc1ccc(-c2ncn(-c3ccc(Nc4nccc(-c5cccc(N6CCOCC6)c5)n4)cc3)n2)cn1 | 0.35% |  |
| O=C(NCc1ccc2c(c1)OCO2)c1c(Cl)cccc1Cl | 76.1% |  |
| O=S(=O)(NC1CCNCC1)c1cc(S(=O)(=O)c2ccccc2)ccc1C(F)(F)F | -7.14% |  |
| O=C(c1ccc2c(c1)OCO2)N1CCCCC1 | 21.9% |  |
| O=c1c2ccccc2oc2ccccc12 | 92.3% |  |
| CCOc1ccc(NC(C)=O)cc1 | -4.35% |  |
| COc1ccccc1S(=O)(=O)Nc1ccc2c(c1)CN(C)C(=O)N2 | -9.44% |  |
| O=C(CN1CCN(C(=O)c2ccco2)CC1)Nc1cc(C(F)(F)F)ccc1Cl | 18.3% |  |
| TEPRENONE, CHEMBL5314356 |  | 27.9% |
| O=C(NC1CCNCC1)c1n[nH]cc1NC(=O)c1c(Cl)cccc1Cl | 42.4% |  |
| Cc1ccc(NC(=O)c2ccc(CN3CCN(C)CC3)cc2)cc1Nc1nc(-c2cccnc2)cs1 | 89.4% |  |
| CCCCOC(=O)c1cc2c(cn1)[nH]c1ccccc12 | 78.3% |  |
| Cc1cccc(Nc2cc(Cl)nc(SCC(=O)O)n2)c1C | 9.22% |  |
| C[C@@]1(C(=O)N[C@@H](CCC(=O)O)C(=O)O)CCCN1C(=O)CN (H-Gly-[αMeP]-Glu-OH) | -8.16% |  |
| O=C(O)COc1cccc(-c2ocnc2-c2nc(-c3ccccc3)c(-c3ccccc3)o2)c1 | -1.23% |  |
| C=CC(=O)Nc1cc2c(Nc3ccc(F)c(Cl)c3)ncnc2cc1OCCCN1CCOCC1 | 9.13% |  |
| COc1oc(=O)c2cc(N)ccc2c1Cl | 22.8% |  |
| CCCCOCCOc1nc(-c2ccc(C(=O)O)c(F)c2)sc1C | 3.39% |  |
| Nc1ccc(-c2nc3ccc(-c4nc5ccc(N)cc5[nH]4)cc3[nH]2)cc1 | 61.9% |  |
| C#Cc1c[nH]c(=O)[nH]c1=O | -6.92% |  |
